From PubChem
TDP1 block – TDP1 (human) enzyme inhibition; Q9NUW8; recombinant TDP1, AlphaScreen DNA substrate cleavage; Potency, µM (highest dose often 130 µM), inactives show at the top dose activity change, negative = inhibition, usual class: inhibitors; 350,000 tested, 0.28% active; AID 485290; note: potency is the fitted concentration of half-maximal effect; % is set by controls: 0 for no effect and ±100 for the full control effect; nearly all actives have a fitted effect of over 40% in size
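AlphaScreen read-out: signal falls as enzyme removes the 3' tyrosine-FITC from a 5'-biotinylated DNA oligo (15 nM, 5 min, RT). Enzyme was E. coli-made recombinant Tdp1 at 1 nM, exposed to compound for 15 min beforehand; beads 10 ug/ml, 10 min.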
Pol eta inh-1 – blocks human DNA polymerase eta activity; 390,000 tested, 1.2% active; Potency, µM (top dose mostly 114 µM), for the others: at the top dose activity change, negative = inhibition, most hits filed as inhibitors; AID 588591; recombinant Pol eta, fluorescent DNA replication assay; note: potency is the fitted concentration of half-maximal effect; % is set by controls: 0 for no effect and ±100 for the full control effect
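Fluorescent replication assay: 50 nM final substrate added after a 15 min room-temperature compound preincubation with 10 nM enzyme. Signal taken at 0 min and again at 10 min.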
FEN1 inh – human FEN1 inhibition; Recombinant FEN1 flap cleavage, fluorescence, 15 min; Potency, µM (doses to about 114 µM), without a hit: at the top dose activity change, negative = inhibition, hits mostly inhibitors; 390,000 tested, 0.35% active; AID 588795; note: potency is the fitted concentration of half-maximal effect; % is set by controls: 0 for no effect and ±100 for the full control effect; nearly all actives have a fitted effect of over 65% in size
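Concentration–response screening of FEN1 (10 nM): 15 min compound preincubation at room temperature, reaction started with 50 nM substrate and read at 0 and 15 min. Corrected, normalized data were fitted by a four-parameter Hill equation.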
Pol kappa inh-1 – inhibitors of human DNA polymerase kappa. Potency, µM (top dose mostly 107 µM), for the others: at the highest dose activity, negative = inhibition, actives largely listed as inhibitors. AID 588579. Q9UBT6. purified Pol kappa, fluorescent DNA synthesis assay, 10 min. 400,000 tested, 0.53% active; note: potency is the fitted concentration of half-maximal effect; % is set by controls: 0 for no effect and ±100 for the full control effect
Target sequence (Q9UBT6 whole entry, looked up): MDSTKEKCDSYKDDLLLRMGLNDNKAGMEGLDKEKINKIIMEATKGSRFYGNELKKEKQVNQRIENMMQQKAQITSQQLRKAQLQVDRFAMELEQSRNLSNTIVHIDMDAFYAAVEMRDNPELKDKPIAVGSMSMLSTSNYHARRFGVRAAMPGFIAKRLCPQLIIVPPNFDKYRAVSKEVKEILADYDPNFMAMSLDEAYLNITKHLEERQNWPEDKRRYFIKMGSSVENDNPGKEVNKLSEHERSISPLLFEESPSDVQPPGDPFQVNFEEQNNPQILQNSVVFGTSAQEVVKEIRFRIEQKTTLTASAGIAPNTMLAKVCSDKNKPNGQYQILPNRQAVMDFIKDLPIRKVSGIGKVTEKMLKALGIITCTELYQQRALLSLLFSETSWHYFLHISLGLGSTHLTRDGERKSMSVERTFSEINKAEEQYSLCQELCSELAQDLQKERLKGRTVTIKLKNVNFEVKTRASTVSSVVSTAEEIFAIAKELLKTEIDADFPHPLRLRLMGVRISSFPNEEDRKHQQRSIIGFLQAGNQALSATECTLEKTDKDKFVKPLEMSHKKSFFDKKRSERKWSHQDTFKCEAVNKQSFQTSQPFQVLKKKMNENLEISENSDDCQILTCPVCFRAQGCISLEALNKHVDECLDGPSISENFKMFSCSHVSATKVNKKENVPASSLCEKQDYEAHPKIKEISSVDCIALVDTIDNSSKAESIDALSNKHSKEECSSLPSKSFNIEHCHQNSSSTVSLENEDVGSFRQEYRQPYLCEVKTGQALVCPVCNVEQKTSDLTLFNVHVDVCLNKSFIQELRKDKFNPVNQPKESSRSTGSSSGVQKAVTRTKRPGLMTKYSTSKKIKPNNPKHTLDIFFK
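10 nM Pol kappa preincubated 15 min at room temperature with compounds, then reaction started with substrate at 50 nM final. Fluorescence read kinetically at 0 and 10 min; buffer-only wells served as negative control.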
Pol iota inh – inhibitors of human DNA polymerase iota; Q9UNA4; Pol iota fluorescent replication assay, 10 min; Potency, µM (series often up to 115 µM), without a hit: at the top dose activity, negative = inhibition, hits mostly inhibitors; 390,000 tested, 1% active; AID 588590; note: potency is the fitted concentration of half-maximal effect
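Pol iota at 10 nM preincubated 15 min with compounds at room temperature; reaction started with fluorescent substrate, 50 nM final. Fluorescence read kinetically at 0 and 10 min; buffer-only wells as negative control.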
POLB inh – DNA polymerase beta (human) inhibition; Pol beta primer extension/strand displacement, fluorescence kinetic; Potency, µM (highest dose often 114 µM), inactives show at the highest dose activity change, negative = inhibition, actives largely listed as inhibitors; 340,000 tested, 1.3% active; note: potency is the fitted concentration of half-maximal effect; % is set by controls: 0 for no effect and ±100 for the full control effect
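Homogeneous kinetic assay of primer extension and strand displacement by 10 nM Pol beta, preincubated 15 min at room temperature with compound before 50 nM substrate (final) was added. Read at 0 and 10 min; four-parameter Hill fit.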
GALK inh confirm – galactokinase (human) inhibition, confirmation | shares compounds with Pol eta inh-1 | purified GALK, Kinase-Glo ATP depletion luminescence | Potency, µM (series often up to 115 µM), for the others: at the top dose activity, negative = inhibition, actives largely listed as inhibitors | 150 tested, 70% active
Redox cycling – redox cycling activity in phenol red-HRP assay. shares compounds with Pol eta inh-1. Phenol red-HRP H2O2 redox cycling, absorbance 600 nm. Potency, µM (series often up to 115 µM), inactives show at the highest dose activity change, negative = H2O2 signal, actives largely listed as inhibitors. 150 tested, 40% active. AID 2035
HEK293 viability – HEK-293 cytotoxicity, GALK inhibitor secondary. shares compounds with Pol eta inh-1. HEK-293 viability, ATP luminescence (CellTiter-Glo), 24/48 h. Potency, µM (highest dose often 46.1 µM), for inactives: at the highest dose activity change, negative = cytotoxicity, actives largely listed as inhibitors. 170 tested, 10% active. AID 2547; note: potency is the fitted concentration of half-maximal effect; % is set by controls: 0 for no effect and ±100 for the full control effect
Pol kappa inh-2 – confirmation of human DNA polymerase kappa inhibitors; 920 tested, 76% active; shares compounds with Pol eta inh-1; Potency, µM, most hits filed as inhibitors; purified Pol-kappa, fluorescent strand-displacement substrate; note: potency is the fitted concentration of half-maximal effect
Pol eta inh-2 – Pol eta (human) inhibition, cherry-pick confirmation. shares compounds with Pol eta inh-1. Pol eta primer extension, TAMRA/BHQ fluorescence, 10 min. Potency, µM, usual class: inhibitors. 2,600 tested, 64% active. AID 720502; note: potency is the fitted concentration of half-maximal effect
An asterisk follows results filed as active; ? = inconclusive; . = no result given; [ ] = another dose, or the depositor's remark. Only some compounds are listed: those with a hit (about 2.4% of all), similar ones and a draw of the others. Calls come from the whole dose curve; as a rule, active = well fitted curve in the direction sought with a large enough effect; inconclusive = small, poorly fitted or top-dose-only effect, or another doubt; inactive = no such curve, though single readings can be large; an effect the other way counts as inactive or inconclusive.

SMILES | TDP1 block | Pol eta inh-1 | FEN1 inh | Pol kappa inh-1 | Pol iota inh | POLB inh | Pol kappa inh-2 | Pol eta inh-2 | others
COc1cccc(NC(=O)CSc2nc(=O)[nH]c3c2CCCC3)c1 | -5.2% | -6.3% | 16.9% | -9.6%[60.1 µM] | 11.0% | -1.2% | . | .
C[C@@H](O)CNC(=O)c1[nH]cnc1C(=O)N[C@H](C)c1ccccc1 | . | -14.5% | . | . | . | . | . | .
Cc1ccc(NC(=O)N/C=C/c2ccco2)cc1C | 0.0% | 28.2µM* | -3.4% | 79.4µM* | 39.8µM* | 25.1µM* | . | ?
O=C(COc1cc2oc(=O)cc(-c3ccccc3)c2cc1Cl)NC(Cc1c[nH]c2ccc(O)cc12)C(=O)O (stereo not given) | . | 50.1µM* | ? | -4.8% | ? | ? | . | ?
CC(Nc1nc(-c2ccc(F)cc2)cs1)c1nc2cc(Cl)c(Cl)cc2n1CCCO (stereo not given) | . | -0.3% | -4.8% | 2.8% | ? | . | . | .
O=C(c1coc(=O)c(Br)c1)N1CCCc2ccccc21 | . | 11.2µM* | ? | 31.6µM* | 15.8µM* | 25.1µM* | 42.3* | 37.9*
O=C(O)c1cc(Nc2cc(Cl)c3nonc3c2[N+](=O)[O-])ccc1O | . | 25.1µM* | ? | -1.6% | ? | -1.2% | 67* | 47.8*
COc1cccc(-c2nc(CS(=O)(=O)CC(=O)NCCc3ccc(Cl)cc3)c(C)o2)c1 | 1.2% | 7.4% | 13.0% | -11.7% | -16.7% | 0.7% | . | .
O=C(NN1C(=O)C2CC=C(Cl)CC2C1=O)c1ccncc1 (stereo not given) | 35.5µM* | 10µM* | -2.4% | 50.1µM* | 39.8µM* | 3.16µM* | . | 60.1*
CN1CCN2c3ccccc3CC3(C(=O)OC(C)(C)OC3=O)C2C1 (stereo not given) | -0.7% | . | 0.5% | 8.4% | 14.2% | . | . | .
O=C(c1cc(-c2ccco2)on1)N1CCCc2ccccc21 | 8.5% | 79.4µM* | -9.4% | 79.4µM* | ? | 35.5µM* | . | ?
COC(=O)c1cc(Cl)ccc1NC(=O)CSc1ncc(S(=O)(=O)c2ccc(Br)cc2)c(=O)[nH]1 | 6.4% | 89.1µM* | ? | ? | ? | 44.7µM* | 42.3* | ?
Cn1c(=O)c2nc(SCC(=O)Nc3ccc(OC(F)(F)F)cc3)n(C)c2n(C)c1=O | 2.6% | -16.4% | -3.7% | 1.5%[60.1 µM] | 20.4% | -2.1% | . | .
CCOc1ccc(/C=c2\sc3nc(-c4ccco4)nn3c2=O)cc1OCC | -1.1% | 14.1µM* | 0.8% | ? | ? | 0.5% | . | ?
COc1cc2nc(N3CCCN(C)CC3)nc(OC3CCN(C)CC3)c2cc1OC | . | . | -26.9% | -11.5% | -10.7% | . | . | .
Cc1ccc(/C=C2\SC(=S)N(CCCC(=O)Nc3ccccc3C(=O)O)C2=O)cc1 | 6.3% | ? | ? | -5.2% | -27.5% | 2.1% | . | .
Cc1cccc(N2CCN(C(=O)C3CCN(S(=O)(=O)c4cn(C)cn4)CC3)CC2)c1C | 1.2% | -13.3% | -2.0% | -7.5%[60.1 µM] | -1.6% | 25.0% | . | .
CC(=O)N=c1c(C#N)cc2c(=O)n3cccc(C)c3nc2n1Cc1ccco1 | . | 31.6µM* | -21.4% | -22.3% | 39.8µM* | ? | . | ?
CCOC(=O)c1cc(-c2ccc(/C=C3/C(=O)NC(=O)C(C#N)=C3C)o2)ccc1Cl | -7.9% | 28.2µM* | ? | ? | ? | 35.5µM* | . | 47.8*
COc1ccc(NC(=O)Cc2ccccc2)cn1 | 3.7% | -11.5% | -2.5% | -26.7% | 85.8% | -17.2% | . | .
NS(=O)(=O)c1ccc(NC(=O)CSc2nnc(NC3CC3)s2)cc1 | 14.1µM* | 20µM* | -2.5% | ? | 39.8µM* | . | . | 67.5*
CCCN1CCCc2cc(CN(CCCN3CCOCC3)C(=O)Nc3ccc(CC)cc3)ccc21 | 11.4% | -13.4% | 4.9% | -17.0%[60.1 µM] | -19.2% | 1.6% | . | .
Cc1cc(C)cc(OCc2cc(=O)n3c(-c4ccccc4)csc3n2)c1 | 1.3% | ? | -5.8% | ? | ? | 12.6µM* | ? | ?
COc1ccc2c(c1OC)C(=O)OC2Nc1nc(-c2cc3cc(Br)ccc3oc2=O)cs1 (stereo not given) | . | -9.9% | -11.9% | -19.6% | ? | ? | . | ?
Cc1ccc(C(=O)O)cc1-n1c(C)cc(C=O)c1C | 17.8µM* | 20µM* | -15.1% | ? | 28.2µM* | 17.8µM* | . | 60.1*
SMILES | TDP1 block | Pol eta inh-1 | FEN1 inh | Pol kappa inh-1 | Pol iota inh | POLB inh | Pol kappa inh-2 | Pol eta inh-2 | others
CC(=O)c1ccc(Cc2cnc(N)s2)cc1 | 7.2% | 0.9% | -10.5% | -5.9% | 5.3% | 16.7% | . | .
Cc1cc(/C=C2\SC(=S)NC2=O)c(C)n1-c1ccc(O)cc1 | 7.1% | 50.1µM* | -3.1% | ? | ? | 50.1µM* | ? | .
Nc1ccc(C(=O)Nc2ccc3cc(S(=O)(=O)O)ccc3c2)cc1 | . | -28.9% | 7.7% | -17.7% | 1.6% | . | . | .
O=C1Nc2ccccc2Oc2cc(Oc3ccccc3)ccc21 | . | . | -24.5% | ? | 79.4µM* | -41.6% | . | ?
O=C(O)c1cccc(N/N=C/c2ccc(OC(F)(F)F)cc2)c1 | . | -7.4% | 15.5% | -1.4% | ? | -16.5% | . | .
CC(Oc1ccc2ccc(=O)oc2c1)C(=O)NC(Cc1c[nH]c2ccc(O)cc12)C(=O)O (stereo not given) | . | 22.4µM* | -7.0% | ? | ? | ? | . | ?
